Here are results for 8 sequences from publication PMC7862700, “An all-to-all approach to the identification of sequence-specific readers for epigenetic DNA modifications on cytosine”.

Experiment in all cases: DAPPL (digital affinity profiling via proximity ligation, sequencing); 10 mM Tris-HCl pH 7.5, 50 mM NaCl, 1 mM DTT, 4% glycerol, room temperature, 30 min; GST-TFs on glutathione beads, 16-mer random dsDNA library, 0.1% formaldehyde crosslink after washing; high values mean tight binding
Holding throughout (conditions): protein: recombinant; tags: N-terminal GST; dsDNA, one strand shown

The target of one assay is T1, FLI1 (Homo sapiens, UniProt Q01543 1-452).
T1 sequence: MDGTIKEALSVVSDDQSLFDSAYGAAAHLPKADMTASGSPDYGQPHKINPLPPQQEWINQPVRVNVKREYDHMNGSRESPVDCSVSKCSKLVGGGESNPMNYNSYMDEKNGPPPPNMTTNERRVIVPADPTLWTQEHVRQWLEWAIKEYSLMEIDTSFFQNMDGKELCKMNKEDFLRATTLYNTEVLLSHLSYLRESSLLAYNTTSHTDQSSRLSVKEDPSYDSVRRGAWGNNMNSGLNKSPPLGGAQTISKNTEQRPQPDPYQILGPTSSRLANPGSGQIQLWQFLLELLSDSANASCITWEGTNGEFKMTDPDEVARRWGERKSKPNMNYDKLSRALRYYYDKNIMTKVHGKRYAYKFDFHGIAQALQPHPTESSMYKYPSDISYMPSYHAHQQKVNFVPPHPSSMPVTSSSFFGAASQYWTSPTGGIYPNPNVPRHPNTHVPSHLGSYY
A digest of the protocol: (§1)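 Human transcription factors carrying a GST fusion were produced in yeast, bound to glutathione beads, tagged with DNA barcodes and pooled together with a tag-only sample. Each pool was held with 200 nmole of a random double-stranded 16-mer DNA library in Tris/NaCl/DTT/glycerol buffer for 30 min at room temperature, then washed, crosslinked in 0.1% formaldehyde, proximity-ligated with BsaI/T4 ligase (1 h, 37 °C), PCR-amplified and sequenced on an Illumina NextSeq500. Binding signal is the read frequency of each hexamer for a given factor divided by its frequency in the tag-only sample.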

The next assay concerns the target T2, ELK1 (Homo sapiens, UniProt P19419 1-428).
T2 sequence: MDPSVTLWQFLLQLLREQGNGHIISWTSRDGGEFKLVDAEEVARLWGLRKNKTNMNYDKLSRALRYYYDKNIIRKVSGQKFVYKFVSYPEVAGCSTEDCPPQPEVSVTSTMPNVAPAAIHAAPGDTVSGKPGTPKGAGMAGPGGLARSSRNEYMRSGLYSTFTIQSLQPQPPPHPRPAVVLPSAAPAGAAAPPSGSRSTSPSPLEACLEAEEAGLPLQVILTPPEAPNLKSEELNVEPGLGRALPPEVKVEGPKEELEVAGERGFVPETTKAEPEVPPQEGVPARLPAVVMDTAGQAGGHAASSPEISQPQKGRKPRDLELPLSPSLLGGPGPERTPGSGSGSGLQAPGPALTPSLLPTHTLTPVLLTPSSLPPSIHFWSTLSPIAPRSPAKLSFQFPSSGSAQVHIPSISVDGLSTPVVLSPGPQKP
A digest of the protocol:
as §1

Another assay deals with T3, ERG (Homo sapiens, UniProt P11308 1-479).
T3 sequence: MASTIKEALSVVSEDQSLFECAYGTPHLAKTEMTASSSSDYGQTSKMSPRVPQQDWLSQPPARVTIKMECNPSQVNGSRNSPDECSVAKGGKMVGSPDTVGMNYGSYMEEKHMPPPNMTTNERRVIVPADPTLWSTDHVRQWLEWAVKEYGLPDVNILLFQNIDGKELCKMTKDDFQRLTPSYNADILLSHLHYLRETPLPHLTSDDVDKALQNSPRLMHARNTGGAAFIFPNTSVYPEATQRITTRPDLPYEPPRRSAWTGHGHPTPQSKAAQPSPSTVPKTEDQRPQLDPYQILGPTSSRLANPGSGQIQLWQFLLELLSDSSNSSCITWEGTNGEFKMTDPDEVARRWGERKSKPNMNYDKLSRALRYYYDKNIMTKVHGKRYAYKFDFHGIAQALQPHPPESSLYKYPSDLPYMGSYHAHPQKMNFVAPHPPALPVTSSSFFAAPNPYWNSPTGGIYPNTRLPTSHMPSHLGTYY
A digest of the protocol: as §1

A further assay concerns the target ELF1 (Homo sapiens, UniProt P32519 1-619). The gist of the method:
as §1

A further assay deals with T4, EHF (Homo sapiens, UniProt Q9NZC4 1-300).
T4 sequence: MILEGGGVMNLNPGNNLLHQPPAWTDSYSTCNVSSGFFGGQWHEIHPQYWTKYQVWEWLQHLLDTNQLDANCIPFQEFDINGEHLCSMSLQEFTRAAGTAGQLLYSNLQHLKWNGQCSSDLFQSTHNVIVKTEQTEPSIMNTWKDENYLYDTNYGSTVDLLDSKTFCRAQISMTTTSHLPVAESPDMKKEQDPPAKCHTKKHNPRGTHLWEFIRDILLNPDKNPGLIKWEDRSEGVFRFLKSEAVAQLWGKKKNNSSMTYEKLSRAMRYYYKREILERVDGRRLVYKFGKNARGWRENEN
A digest of the protocol:
as §1

A further assay deals with SPI1 (Homo sapiens, UniProt P17947 1-270). A digest of the protocol:
as §1

The target in another assay is SPIB (Homo sapiens, UniProt Q01892 1-262). The gist of the method: as §1
SPIB, sequence (Q01892 whole entry): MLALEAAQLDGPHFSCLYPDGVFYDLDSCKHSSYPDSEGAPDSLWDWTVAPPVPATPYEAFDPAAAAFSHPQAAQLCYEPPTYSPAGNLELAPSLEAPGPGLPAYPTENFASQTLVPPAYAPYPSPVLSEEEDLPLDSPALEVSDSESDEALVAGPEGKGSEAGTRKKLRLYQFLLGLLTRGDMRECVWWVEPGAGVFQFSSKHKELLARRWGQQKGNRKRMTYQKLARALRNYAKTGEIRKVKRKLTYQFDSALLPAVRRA
In the next assay the target is T5, ELK3 (Homo sapiens, UniProt P41970 1-407).
T5 sequence: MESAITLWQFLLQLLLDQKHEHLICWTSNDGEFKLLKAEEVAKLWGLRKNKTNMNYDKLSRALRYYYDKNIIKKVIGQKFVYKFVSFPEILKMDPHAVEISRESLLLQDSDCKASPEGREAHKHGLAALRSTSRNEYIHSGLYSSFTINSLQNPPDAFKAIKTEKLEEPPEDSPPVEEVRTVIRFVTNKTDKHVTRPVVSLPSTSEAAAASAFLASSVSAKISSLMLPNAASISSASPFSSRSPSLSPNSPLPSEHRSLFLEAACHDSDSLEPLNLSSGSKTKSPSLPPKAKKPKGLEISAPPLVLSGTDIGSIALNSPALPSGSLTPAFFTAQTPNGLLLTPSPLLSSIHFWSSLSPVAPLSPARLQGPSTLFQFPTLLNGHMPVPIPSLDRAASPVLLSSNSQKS
A digest of the protocol:
as §1

Another assay concerns the target T6, GABPA (Homo sapiens, UniProt Q06546 1-454).
T6 sequence: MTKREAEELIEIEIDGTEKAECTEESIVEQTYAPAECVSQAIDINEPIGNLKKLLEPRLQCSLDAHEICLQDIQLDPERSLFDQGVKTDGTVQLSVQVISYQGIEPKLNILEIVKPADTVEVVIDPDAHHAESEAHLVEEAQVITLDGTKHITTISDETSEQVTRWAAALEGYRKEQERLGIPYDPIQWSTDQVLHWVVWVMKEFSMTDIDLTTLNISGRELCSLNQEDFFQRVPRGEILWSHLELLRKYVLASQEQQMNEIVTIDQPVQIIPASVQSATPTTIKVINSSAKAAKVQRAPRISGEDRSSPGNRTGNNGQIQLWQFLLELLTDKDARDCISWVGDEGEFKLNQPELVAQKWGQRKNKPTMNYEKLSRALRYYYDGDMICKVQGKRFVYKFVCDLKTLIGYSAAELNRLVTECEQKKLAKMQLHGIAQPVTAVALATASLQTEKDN
A digest of the protocol:
as §1

ELF1, sequence (P32519 whole entry): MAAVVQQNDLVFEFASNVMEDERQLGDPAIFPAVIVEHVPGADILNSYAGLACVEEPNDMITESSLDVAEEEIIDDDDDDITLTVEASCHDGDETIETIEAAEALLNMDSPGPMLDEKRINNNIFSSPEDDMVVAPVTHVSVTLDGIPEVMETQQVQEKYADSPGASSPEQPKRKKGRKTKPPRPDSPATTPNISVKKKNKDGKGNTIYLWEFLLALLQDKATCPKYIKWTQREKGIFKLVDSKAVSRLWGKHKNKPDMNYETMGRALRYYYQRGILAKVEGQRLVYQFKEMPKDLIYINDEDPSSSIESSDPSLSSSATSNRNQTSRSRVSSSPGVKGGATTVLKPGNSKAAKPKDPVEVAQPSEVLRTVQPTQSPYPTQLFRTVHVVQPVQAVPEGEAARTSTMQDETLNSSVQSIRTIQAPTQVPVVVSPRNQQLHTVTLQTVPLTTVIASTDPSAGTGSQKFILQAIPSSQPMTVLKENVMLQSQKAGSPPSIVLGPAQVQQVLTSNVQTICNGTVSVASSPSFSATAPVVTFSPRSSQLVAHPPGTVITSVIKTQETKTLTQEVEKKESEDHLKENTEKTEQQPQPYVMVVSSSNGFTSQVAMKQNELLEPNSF

On to GGAACA, for which the binding signal with FLI1 is 1.06 fold enrichment (6-mer frequency, TF over GST control); with ELK1, 1.09 fold enrichment (6-mer frequency, TF over GST control); with ERG, 1.16 fold enrichment (6-mer frequency, TF over GST control); with ELF1 it was 1.02 fold enrichment (6-mer frequency, TF over GST control); with EHF, 1.12 fold enrichment (6-mer frequency, TF over GST control); with SPI1, 1.15 fold enrichment (6-mer frequency, TF over GST control). The binding signal is 1.18 fold enrichment (6-mer frequency, TF over GST control) with SPIB and 1.12 fold enrichment (6-mer frequency, TF over GST control) with ELK3.

On to GCTGAC, for which the binding signal with FLI1 is 1.17 fold enrichment (6-mer frequency, TF over GST control); with ELK1 it was 1.1 fold enrichment (6-mer frequency, TF over GST control); in the assay with GABPA, 1.04 fold enrichment (6-mer frequency, TF over GST control); with ELF1 it was 1.16 fold enrichment (6-mer frequency, TF over GST control); with EHF, 1.21 fold enrichment (6-mer frequency, TF over GST control); in the assay with SPI1 it was 1.04 fold enrichment (6-mer frequency, TF over GST control). For the same sequence, the binding signal was 1.12 fold enrichment (6-mer frequency, TF over GST control) with SPIB and 1.13 fold enrichment (6-mer frequency, TF over GST control) in the assay with ELK3.

For TCACAG, the binding signal with FLI1 is 1.09 fold enrichment (6-mer frequency, TF over GST control); in the assay with ELK1, 1.15 fold enrichment (6-mer frequency, TF over GST control); with GABPA it was 1.1 fold enrichment (6-mer frequency, TF over GST control); with ELF1, 1.06 fold enrichment (6-mer frequency, TF over GST control); with EHF, 1.02 fold enrichment (6-mer frequency, TF over GST control); in the assay with SPIB it was 1.09 fold enrichment (6-mer frequency, TF over GST control). In the assay with ELK3, the binding signal was 1.01 fold enrichment (6-mer frequency, TF over GST control).

Take AAGCCC: the binding signal is 1.04 fold enrichment (6-mer frequency, TF over GST control) in the assay with FLI1; 1.07 fold enrichment (6-mer frequency, TF over GST control) with ELK1; 1.11 fold enrichment (6-mer frequency, TF over GST control) in the assay with GABPA; 1.08 fold enrichment (6-mer frequency, TF over GST control) with ELF1; 1.04 fold enrichment (6-mer frequency, TF over GST control) with SPI1; 1.07 fold enrichment (6-mer frequency, TF over GST control) with SPIB.

On to TGATCG, for which the binding signal was 1 fold enrichment (6-mer frequency, TF over GST control) with FLI1; 1 fold enrichment (6-mer frequency, TF over GST control) with ELK1; 1.03 fold enrichment (6-mer frequency, TF over GST control) with GABPA; 1.03 fold enrichment (6-mer frequency, TF over GST control) in the assay with ELF1; 1.13 fold enrichment (6-mer frequency, TF over GST control) with EHF; 1.03 fold enrichment (6-mer frequency, TF over GST control) with SPI1. Moreover, the binding signal was 1.12 fold enrichment (6-mer frequency, TF over GST control) with SPIB and 1.17 fold enrichment (6-mer frequency, TF over GST control) with ELK3.

As to CCCTGG, the binding signal is 1.1 fold enrichment (6-mer frequency, TF over GST control) with FLI1; 1.13 fold enrichment (6-mer frequency, TF over GST control) with ELK1; 1.21 fold enrichment (6-mer frequency, TF over GST control) with GABPA; 1.19 fold enrichment (6-mer frequency, TF over GST control) with ELF1; 1.11 fold enrichment (6-mer frequency, TF over GST control) with EHF; 1.06 fold enrichment (6-mer frequency, TF over GST control) with SPI1. The binding signal with SPIB is 1.09 fold enrichment (6-mer frequency, TF over GST control); with ELK3, 1.03 fold enrichment (6-mer frequency, TF over GST control).

Turning to TCATAA, the binding signal with FLI1 was 1.03 fold enrichment (6-mer frequency, TF over GST control); in the assay with ELK1, 1.05 fold enrichment (6-mer frequency, TF over GST control); with GABPA, 1.03 fold enrichment (6-mer frequency, TF over GST control); in the assay with ELF1, 1.02 fold enrichment (6-mer frequency, TF over GST control); with SPI1 it was 1.06 fold enrichment (6-mer frequency, TF over GST control).

For the sequence AAGCGA, the binding signal was 1.02 fold enrichment (6-mer frequency, TF over GST control) with FLI1; 1.02 fold enrichment (6-mer frequency, TF over GST control) in the assay with ELK1; 1.11 fold enrichment (6-mer frequency, TF over GST control) with ERG; 1.06 fold enrichment (6-mer frequency, TF over GST control) with ELF1; 1.19 fold enrichment (6-mer frequency, TF over GST control) with EHF; 1.07 fold enrichment (6-mer frequency, TF over GST control) with SPI1. The binding signal is 1 fold enrichment (6-mer frequency, TF over GST control) with SPIB and 1.07 fold enrichment (6-mer frequency, TF over GST control) with ELK3.
